S1P4 antag: S1P4 receptor antagonists, primary screen, cell-based. Sphingosine 1-phosphate receptor 4 (Homo sapiens), O95977. inhibition, % at 4.98 µM. S1P4-expressing cells, antagonist mode, reporter read-out. 220,000 tested, 0.26% active; in the data active means inhibition above about 29%
Target sequence (O95977 whole entry, looked up): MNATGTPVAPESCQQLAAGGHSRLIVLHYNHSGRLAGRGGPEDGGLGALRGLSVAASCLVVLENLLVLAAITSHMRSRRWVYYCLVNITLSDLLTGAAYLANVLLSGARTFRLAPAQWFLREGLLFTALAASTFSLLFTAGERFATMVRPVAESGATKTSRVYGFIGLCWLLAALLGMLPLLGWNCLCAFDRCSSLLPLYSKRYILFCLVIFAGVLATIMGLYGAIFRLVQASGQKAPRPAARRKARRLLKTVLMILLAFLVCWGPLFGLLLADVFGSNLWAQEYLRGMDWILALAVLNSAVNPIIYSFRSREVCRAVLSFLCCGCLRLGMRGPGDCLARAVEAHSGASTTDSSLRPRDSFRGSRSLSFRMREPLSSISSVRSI
RAM network inh: inhibitors of the yeast RAM network, primary screen, dse1pr::URA3 reporter, 5-FOA selection; S. cerevisiae dse1pr::URA3 reporter, 5-FOA growth OD615, 2 d; analog-sensitive cbk1-as2 kinase mutant strain; 190,000 tested, 1.8% active; inhibition, % at 50 µM;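 active means inhibition above a set limit, 3 SD over mean compound inhibition, cut at about 8.4% in these data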;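 further: inhibition rescues growth on 5-FOA so higher OD means more RAM inhibition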
KCC2 mod: KCC2 cotransporter modulators, thallium flux, primary screen, cell-based, HEK293 KCC2, FluoZin-2 fluorescence, MLSMR. KCC2 cells, thallium flux FluoZin-2 fluorescence. B-score of Tl+ flux slope (higher = more flux/activation; lower = inhibition) at 10 µM. 190,000 tested, 2.2% active;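 active means thallium flux slope and its plate-corrected score both differing from the plate sample mean at a set confidence after two filtering rounds, in either direction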;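 further: slope of fluorescence scaled to starting intensity during 10 to 20 s after thallium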
S1P4 ag: S1P4 receptor agonists, primary screen, cell-based; 220,000 tested, 0.35% active; AID 1509, 2009; S1P4-expressing cell line, agonist reporter assay; activation, % at 4.98 µM; Sphingosine 1-phosphate receptor 4 (Homo sapiens), O95977; in the data active means activation above about 11%
ROMK mod: ROMK potassium channel modulators, primary screen, cell-based, thallium flux, MLSMR library. ATP-sensitive inward rectifier potassium channel 1 (Homo sapiens), P48048. Tet-inducible ROMK, thallium flux fluorescence; actives lie on both sides. B-score at 10 µM. 130,000 tested, 2% active. AID 1918, 2009;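 active means signal ratio slope over the read window, or its plate-corrected B-score, at least 3 SD from the plate mean, either direction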;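 further: B-score of the F/F0 ratio slope over 7 to 12 s after thallium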
S1P3 antag: S1P3 receptor antagonists, primary screen, cell-based; CHO S1P3 NFAT-BLA reporter, FRET fluorescence, antagonist mode; 170,000 tested, 0.27% active; Sphingosine 1-phosphate receptor 3 (Homo sapiens), Q99500; inhibition, % at 4.98 µM;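 active means inhibition above the plate cutoff, the mean inhibition of test wells on that plate plus 3 SD, cut at about 28% in these data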;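 further: cells challenged with S1P at its EC80 of 0.8 µM; blue over green emission ratio from cleaved BLA substrate after 4 h stimulation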
RAM efflux-def: 5-FOA growth of efflux-deficient control yeast, dose response, counter-screen for RAM network inhibitor project, S. cerevisiae, OD615; max inhibition, %; S. cerevisiae efflux-deficient reporter strain, 5-FOA growth OD615, 2 days; shares compounds with RAM network inh; 1,200 tested, under 10 active; call rule not given here
Of the large screens only hits and unclear results are named; the others gave an inactive call (follow-up assays come after a bar, where shown). In the library only some 5.1% were active in any assay of this set; here they are far more common.

O=C(Cn1cc(C(=O)c2ccco2)c2ccccc21)NC1CCCCC1	RAM network inh 12 | RAM efflux-def inactive
C=CCOC(=O)C1=C[C@@H](c2csc3ccccc23)C[C@@H](OCc2ccc(CO)cc2)O1	RAM network inh 13.6 (no result: ROMK mod) | RAM efflux-def inactive
Cc1ccc(-c2nc3cc(N)ccc3o2)cc1	none (no result: ROMK mod)
CCC(=O)OCc1c(C(F)(F)F)nn(C)c1Sc1ccc(Cl)cc1	none (no result: ROMK mod, S1P3 antag)
O=C(Nc1cccc(-c2nc3ccccc3o2)c1)c1cccnc1	none
CCCCOc1cccc(-c2cc(C(=O)NNC(=S)NCC)c3ccccc3n2)c1	none (no result: ROMK mod, S1P3 antag)
CCN(c1ccccc1)S(=O)(=O)c1ccc(Cl)c(C(=O)NCCc2ccc(OC)cc2)c1	RAM network inh 12.3 (no result: ROMK mod) | RAM efflux-def inactive
CCOc1ccc(-n2c(C)nc(O)c2N=Nc2ccccc2)cc1	RAM network inh 14.3 | RAM efflux-def inactive
O=C(CSc1nc(-c2ccccc2)cs1)Nc1ccccc1[N+](=O)[O-]	RAM network inh 13 (no result: ROMK mod) | RAM efflux-def inactive
OCC1OC(n2cnc3ccccc32)CC1O (stereo unspecified)	none (no result: RAM network inh, ROMK mod)
N#Cc1ccc(CSc2nnc(-c3c[nH]c4ccccc34)n2-c2ccccc2)cc1	RAM network inh 12 | RAM efflux-def inactive
C=CCc1ccccc1OCC(O)CNC(=O)c1ccccc1C(=O)O (stereo unspecified)	none (no result: RAM network inh)
CCOC(=O)c1sc(NC(=O)CSc2nnc(-c3ccc(OC)cc3)n2CCOC)nc1C	RAM network inh 12.4 (no result: ROMK mod) | RAM efflux-def inactive
CC(OC(=O)c1ccccc1NS(=O)(=O)c1cccc(C(F)(F)F)c1)C(=O)N(C)Cc1ccccc1 (stereo unspecified)	RAM network inh 12.6 (no result: ROMK mod) | RAM efflux-def inactive
CCc1ccc(N/C(SCc2cccc(F)c2)=C(/C#N)C(=O)NCc2ccco2)cc1	RAM network inh 16 (no result: KCC2 mod, S1P3 antag) | RAM efflux-def inactive
COc1ccc(C2CC(c3ccccc3)=NN2c2ccc(/C=N/NC(=O)c3ccncc3)cc2)cc1 (stereo unspecified)	RAM network inh 13 (no result: ROMK mod, S1P3 antag) | RAM efflux-def inactive
CC(C)[C@H](NS(=O)(=O)c1ccccc1)C(=O)OCC(=O)Nc1ccccc1Sc1ccccc1	RAM network inh 15 (no result: ROMK mod) | RAM efflux-def inactive
CCCC1S/C(=N/N=C/c2ccc(OC)cc2)N(Cc2ccccc2)C1=O (stereo unspecified)	RAM network inh 15 (no result: ROMK mod, S1P3 antag) | RAM efflux-def inactive
COc1ccc2cc(-c3cc(C(=O)OCC(=O)NC4CCS(=O)(=O)C4)c4ccccc4n3)ccc2c1 (stereo unspecified)	none
COc1ccc(-n2c(CN3CCN(c4ccccn4)CC3)nc3ccc([N+](=O)[O-])cc3c2=O)c(OC)c1	none
COc1ccc(OC)c(-c2csc(NC(=O)CSc3ccccc3)n2)c1	RAM network inh 11.4 | RAM efflux-def inactive
CC1CCCN(C(=O)C(C)Sc2nc(-c3ccccc3)cc(C(F)(F)F)n2)C1 (stereo unspecified)	RAM network inh 14 (no result: KCC2 mod, S1P3 antag) | RAM efflux-def inactive
Cc1cc(C)nc(N2N=C(C(F)(F)F)CC2=O)n1	none (no result: RAM network inh, ROMK mod)
CCOC(=O)c1cc2c(ccn2C)n1CC(=O)N(CC)CC	none
CCCCCOc1ccc(NC(=O)c2cc(SC)ccc2Cl)cc1	RAM network inh 13 | RAM efflux-def inactive
CC1(C)CC(=O)C2=C(C1)c1c(ccc3ccccc13)NC2c1ccco1 (stereo unspecified)	RAM network inh 16 (no result: ROMK mod, S1P3 antag) | RAM efflux-def inactive
NC(=S)N=Nc1c(O)[nH]c2ccccc12	none
COCCOC(=O)c1c(C)oc2ccc(OS(C)(=O)=O)cc12	none
Cc1ccc(C)c(NC(=S)NNC(=O)c2ccc(Br)o2)c1	none (no result: KCC2 mod, ROMK mod, S1P3 antag)
Cn1nc(C(F)(F)F)c(/C=N/OC(=O)c2ccccc2Cl)c1SCc1ccc(Cl)cc1	RAM network inh 16 (no result: ROMK mod, S1P3 antag) | RAM efflux-def inactive
O=C(Nc1ccccc1)c1ccccc1NS(=O)(=O)c1ccc(Cl)s1	none (no result: KCC2 mod, ROMK mod, S1P3 antag)
COc1ccc(C2N(c3cc(Cl)ccc3OC)C(=O)C3CCCN32)cc1OC (stereo unspecified)	none (no result: ROMK mod)
CSCCC(NS(=O)(=O)c1ccc2ccccc2c1)C(=O)OCC(=O)c1ccc(C(C)C)cc1 (stereo unspecified)	RAM network inh 15 | RAM efflux-def inactive
Cc1cc2ccccc2n1CCNC(=O)C(C)C	none (no result: ROMK mod)
CC(C)(C)C(=O)Nc1ccc(-c2csnn2)cc1	none (no result: RAM network inh, ROMK mod)
c1ccc(CCC2CCCCN2Cc2nc(-c3ccc4c(c3)OCO4)no2)nc1 (stereo unspecified)	none (no result: KCC2 mod)
Clc1ccccc1-c1nnc2n1CCCCC2	none (no result: RAM network inh, ROMK mod)
COc1ccc(CCNC(=O)c2ccc(Cl)c(S(=O)(=O)N(C)c3ccccc3)c2)cc1	RAM network inh 17.0 | RAM efflux-def inactive
COc1ccc(Cc2nnc(SCC(=O)Nc3ncc(C)s3)o2)cc1	none (no result: KCC2 mod, ROMK mod)
Nc1ccccc1C(=O)NNC(=O)C(=O)/C=C(\O)c1ccccc1	none (no result: RAM network inh, ROMK mod)
CCOc1ccc(CCNC(=O)c2ccc3nc(N4CCOCC4)sc3c2)cc1OCC	none (no result: RAM network inh)
CCOc1ccc(N(CC(=O)Nc2ccccc2C(=O)N2CCOCC2)S(=O)(=O)c2ccc(F)cc2)cc1	none
O=C(O)CC1S/C(=N/N=C/c2ccc(Br)cc2)N(c2ccccc2)C1=O (stereo unspecified)	RAM network inh 12.9 | RAM efflux-def inactive
COc1ccc(COC(=O)Nc2cn(C)nc2C(F)(F)F)cc1	none
COc1ccc(C(=O)NCCN2CCOCC2)c(OC)c1OC	none
Cc1cccc(NC(=O)c2ccc([N+](=O)[O-])cc2Cl)n1	none
CC1CCCN(S(=O)(=O)c2ccccc2[N+](=O)[O-])C1 (stereo unspecified)	none
COc1ccccc1NS(=O)(=O)c1ccc2oc(SCc3ccc(F)cc3)nc2c1	RAM network inh 14 | RAM efflux-def inactive
Cc1ccc(C(=O)C(OC(=O)COc2ccccc2C)c2ccccc2)cc1 (stereo unspecified)	RAM network inh 14.5 (no result: ROMK mod, S1P3 antag) | RAM efflux-def inactive
CCN(CC)C(=O)CSc1nnc2nnc3cc(OC)ccc3n12	none (no result: RAM network inh)
O=C(c1cccs1)N(CC1CCCO1)c1nc(-c2ccccc2)cs1 (stereo unspecified)	RAM network inh 16 | RAM efflux-def inactive
COc1ccc(OCC(=O)Nc2ccccc2O)cc1	none (no result: S1P3 antag)
COc1ccccc1/C=C/C(=O)OCC(=O)Nc1ccccc1Sc1ccccc1	RAM network inh 15 | RAM efflux-def inactive

Screens from PubChem BioAssay.
